Experimental findings from PubChem BioAssay AID2284181 (EPA ToxCast) are described below.

Inconclusive results are not listed. Active and inactive are the calls of the source. The calls were made as follows: active = hit-call score of the fitted dose curve at least 0.9, where 1 is the maximum; inconclusive = response in the unintended direction; inactive = score below 0.9.

Sequence of human Serotonin Receptor 5-HT1A, HTR1A (gene 3350) (P08908 whole entry, looked up): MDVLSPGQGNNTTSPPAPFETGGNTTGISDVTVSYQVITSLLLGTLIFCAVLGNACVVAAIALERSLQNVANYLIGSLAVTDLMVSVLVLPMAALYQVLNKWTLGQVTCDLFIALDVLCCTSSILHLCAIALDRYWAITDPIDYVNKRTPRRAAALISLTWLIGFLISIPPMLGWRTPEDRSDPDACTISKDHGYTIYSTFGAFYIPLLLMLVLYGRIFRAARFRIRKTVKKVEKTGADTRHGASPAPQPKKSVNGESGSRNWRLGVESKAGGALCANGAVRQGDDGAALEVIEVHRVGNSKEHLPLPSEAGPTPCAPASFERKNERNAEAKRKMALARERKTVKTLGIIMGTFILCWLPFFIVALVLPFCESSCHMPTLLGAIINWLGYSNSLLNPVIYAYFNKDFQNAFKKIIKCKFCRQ

The test addresses human Serotonin Receptor 5-HT1A, HTR1A (gene 3350) (UniProt P08908). Nature of the test: ERF_FR_GPCR_hHTR1A: Eurofins (ERF) G Protein-Coupled Receptor (GPCR) Radioligand Binding LeadHunter Assay for human Serotonin Receptor 5-HT1A Agonism, conducted at France lab site. As to the method: ERF_FR_GPCR_hHTR1A is a biochemical, single-readout assay that uses extracted gene-proteins in a cell-free assay. Measurements were taken 1 hour after chemical dosing in a 96-well plate. See 5-HT1A Human Serotonin GPCR Binding (Agonist Radioligand) Assay, Cerep.ERF_FR_GPCR_hHTR1A is an assay component calculated from the ERF_FR_GPCR_hHTR1A assay. It is designed to measure radioligand binding using a type of binding reporter as detected by scintillation counting with radiometry technology.Data from the assay component ERF_FR_GPCR_hHTR1A was analyzed at the assay endpoint, ERF_FR_GPCR_hHTR1A, in the positive analysis fitting direction relative to DMSO as the negative control and baseline of activity. Using a type of binding reporter, gain-of-signal activity can be used to understand changes in binding as they relate to gene HTR1A. To generalize the intended target to other relatable targets, this assay endpoint is annotated to the gpcr intended target family, where the subfamily is serotonin.
Human cells are incubated for 60 minutes at room temprature with [3H]8-OH-DPAT ligand (0.5 nM) and 8-OH-DPAT as control inhibitor. Test Sample Requirements: Minimum for 1) Screen: 60 ul of 10 mM stock -OR- 1 mg (pre-weighed) for 10 uM final testing. 2) Dose Response: 90 ul of 10 mM stock -OR- 1 mg (pre-weighed) for a top concentration at 10 uM.
Turning to `CCCCC[C@H](O)CC(=O)CCc1ccc(O)c(OC)c1`, the call was inactive.
`O=C(/C=C/c1ccc(O)cc1)CC(=O)/C=C/c1ccc(O)cc1`: the outcome was inactive.
In the case of `COc1cc(/C=C/C(=O)CC(=O)/C=C/c2ccc(O)c(OC)c2)ccc1O`, the AC50 (commonly the concentration at which the activity in the assay is half-maximal) is 2010 nM (active).
